From PubChem BioAssay AID651658 (Broad Institute, 2012)
Values joined by “and” are separate entries in the source; they are usually repeats but may differ in a detail not shown here. Equal entries are not always repeated. The whole screen tested about 340,000 compounds, of which about 5,100 (1.5%) were called active. Shown is part of a subset that was picked to be rich in actives. Values without a mark were called inactive.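 Rule for the calls: active = mean Tm shift, scaled 0 neutral to 100 positive control, at about 1.3% or above, every replicate too (limit read from the data); inconclusive = no clear call, values can overlap the other calls; inactive = the rest.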

What follows are compounds tested against Fibroblast growth factor 22 (Homo sapiens) (UniProt Q9HCT0) (assay: FGF22 ligand-induced thermal stabilization – biophysical, thermal shift, single point, FGF22 synaptogenesis inhibitor project, primary screen (AID 651658)). Details: recombinant FGF22 thermal shift, SYPRO orange fluorescence; at 9.99 µM; active compounds read high; percent of sucrose octasulfate shift, DMSO zero.
Chain of Fibroblast growth factor 22 (Homo sapiens) (Q9HCT0 whole entry, looked up): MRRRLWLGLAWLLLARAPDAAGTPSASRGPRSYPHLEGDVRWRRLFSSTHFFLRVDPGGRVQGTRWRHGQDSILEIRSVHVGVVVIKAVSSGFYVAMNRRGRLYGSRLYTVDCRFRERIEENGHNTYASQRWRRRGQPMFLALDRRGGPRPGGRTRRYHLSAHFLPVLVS
`C[C@@H]1CN([C@H](C)CO)C(=O)c2cc(NC(=O)c3ccncc3)ccc2O[C@@H]1CN(C)C(=O)Nc1ccc(F)cc1` gave an activity (Tm shift, normalised) of -0.074%.
For `Cc1cc(C)n(-c2ccc3nncn3n2)n1`, the activity (Tm shift, normalised) was 43.4% (active).
In the case of `Cc1ccc2[nH]cc(CCNC(=O)c3ccc([N+](=O)[O-])cc3)c2c1`, the activity (Tm shift, normalised) is reported as 43.1% (active).
For `COC(=O)C1=C(C)N(C)C(=O)NC1c1ccc([N+](=O)[O-])o1` (stereo unspecified), the activity (Tm shift, normalised) was 43.8% (active).
With `CCOc1ccc(CCNC(=O)Nc2ccccc2)cc1OCC` the activity (Tm shift, normalised) was -0.025%.
`Oc1cccc2cc(-c3ccncc3)cnc12` was tested, and the activity (Tm shift, normalised) was 43.2% (active).
`O=C(Nc1ccccc1F)N1C[C@@H]2[C@H](c3ccccc31)[C@@H](CO)N2C(=O)Nc1ccccc1` was tested, and the activity (Tm shift, normalised) was -0.294%.
In the case of `C[C@H]1CN([C@@H](C)CO)S(=O)(=O)c2ccc(Br)cc2O[C@H]1CN(C)Cc1ccccn1`, the activity (Tm shift, normalised) is reported as -0.079%.
In the case of `Cc1ccc(S(=O)(=O)N(C)C[C@@H]2Oc3c(NC(=O)c4nc5ccccc5s4)cccc3C(=O)N([C@H](C)CO)C[C@@H]2C)cc1`, the activity (Tm shift, normalised) is reported as -0.725%.
`COc1ccc(S(=O)(=O)N[C@@H]2CC[C@@H](CC(=O)N3CCC(Cc4ccccc4)CC3)O[C@@H]2CO)cc1` was tested, and the activity (Tm shift, normalised) was 0.502%.
Work on `O=C(C[C@H]1CC[C@@H](NC(=O)c2ccc(F)cc2)[C@@H](CO)O1)NCc1ccncn1` yielded an activity (Tm shift, normalised) of -0.132%.
With `O=C(NCCc1c[nH]c2ccccc12)c1cc2ccccc2oc1=O` the activity (Tm shift, normalised) was 0.185%.
`C[C@H]1CN([C@@H](C)CO)C(=O)Cc2cc(NS(=O)(=O)c3cn(C)cn3)ccc2O[C@@H]1CN(C)C(=O)Nc1ccc2c(c1)OCO2` was tested, and the activity (Tm shift, normalised) was -0.296%.
Compound `O=C(COc1ccc(Br)cc1)OCC(=O)c1ccc[nH]1` has an activity (Tm shift, normalised) of -0.019%.
In the case of `COc1ccc(-c2cc(C(=O)NC(Cc3c[nH]c4ccccc34)C(=O)O)c(C)o2)cc1OC` (stereo unspecified), the activity (Tm shift, normalised) is reported as 1.25%.
`COc1cccc(S(=O)(=O)N2C[C@@H](O)COC[C@@H]3O[C@H](CC(=O)Nc4ccccc4)CC[C@H]32)c1` was tested, and the activity (Tm shift, normalised) was -0.453%.
`CC(C)c1ccc(S(=O)(=O)NC2CCCC2)cc1` was tested, and the activity (Tm shift, normalised) was 0.004%.
`CO[C@H](CN(C)C(=O)c1cnccn1)[C@@H](C)CN([C@@H](C)CO)S(=O)(=O)c1ccccc1` gave an activity (Tm shift, normalised) of 0.08%.
For `Cc1cccc(C)c1NC(=O)CNC(=O)C1CCCC1`, the activity (Tm shift, normalised) was -0.023%.
With `CC(=O)N1[C@@H](CO)[C@H](c2ccccc2)[C@@H]1CN(C)C(=O)CN1CCOCC1` the activity (Tm shift, normalised) was 0.01%.
In the case of `CC(=O)NC[C@@H]1[C@@H](c2ccccc2)[C@@H](CO)N1C(=O)Cc1cccnc1`, the activity (Tm shift, normalised) is reported as 1.29% (active).
`CCn1c(-c2ccncc2)n[nH]c1=S` showed an activity (Tm shift, normalised) of 0.117%.
In the case of `CO[C@H]1CN(C)C(=O)c2cc(NC(=O)Nc3ccc4c(c3)OCO4)ccc2OC[C@@H](C)NC[C@@H]1C`, the activity (Tm shift, normalised) is reported as -0.132%.
In the case of `O=[N+]([O-])c1cc2ccccc2nc1-c1ccccc1`, the activity (Tm shift, normalised) is reported as 42.3%.
With `CC(C)NC(=O)N[C@@H]1CC[C@@H](CCNS(=O)(=O)Cc2ccccc2)O[C@@H]1CO` the activity (Tm shift, normalised) was -0.299%.
Compound `O=C(Nc1cc(F)ccc1F)N1C[C@H]2[C@@H](c3ccccc31)[C@@H](CO)N2C(=O)c1ccccc1` has an activity (Tm shift, normalised) of 0.029%.
For `CCN(CC)S(=O)(=O)c1ccc(Cl)c(C(=O)NC(C)C(c2cccs2)N2CCCC2)c1` (stereo unspecified), the activity (Tm shift, normalised) was 43.4% (active).
`O=C(COC(=O)c1ccc(O)cc1O)c1ccc2c(c1)OCCO2` showed an activity (Tm shift, normalised) of 0.444%.
For `CCNS(=O)(=O)c1ccc(CCC(=O)N2CCN(c3ccc(OC)cc3)CC2)cc1`, the activity (Tm shift, normalised) was 0.369%.
`CC=Cc1ccc2n(c1=O)C[C@@H]1[C@@H](CO)[C@H](C(=O)NCCC)[C@H]2N1C(=O)C1CC1` (mixture of isomers) was tested, and the activity (Tm shift, normalised) was -0.404%.
Compound `CCCc1cn(CC[C@@H]2CC[C@@H](NC(=O)CCN3CCCCC3)[C@H](CO)O2)nn1` has an activity (Tm shift, normalised) of 0.083%.
In the case of `O=C(Nc1nnc(-c2ccccc2F)s1)c1ccccc1F`, the activity (Tm shift, normalised) is reported as 2.31% (active).
With `COc1ccccc1-n1c(SCC(=O)Nc2ccc(Cl)cc2)nc(O)c(Cc2ccccc2)c1=O` the activity (Tm shift, normalised) was 43.9% (active).
Work on `CCNC(=O)C1(C)CCCN(C(=O)c2ccc3ccccc3n2)C1` (stereo unspecified) yielded an activity (Tm shift, normalised) of -0.027%.
In the case of `C=CCc1ccc(OCC(O)CN2CCN(Cc3ccccc3)CC2)c(OC)c1` (stereo unspecified), the activity (Tm shift, normalised) is reported as 43.3% (active).
`CCc1ccccc1NC(=O)CN(C)S(=O)(=O)c1ccc2c(c1)c(=O)n(C)c(=O)n2C` was tested, and the activity (Tm shift, normalised) was -0.036%.
Work on `CC(C)(C)S(=O)N1Cc2cc(C(=O)O)nc(-c3cccc(-c4cc5ccccc5o4)c3)c2[C@@H]1CCO` (stereo partly specified) yielded an activity (Tm shift, normalised) of 0.231%.
With `COc1ccc(N2CCN(C(=O)COC(=O)c3cccc(S(=O)(=O)Nc4ccccc4OC)c3)CC2)cc1` the activity (Tm shift, normalised) was -0.159%.
`Cc1ccc(NC(=O)CC(=O)Nc2ccc(C)cc2)cc1` was tested, and the activity (Tm shift, normalised) was 43.3% (active).
`O=C(C[C@H]1CC[C@H]2[C@@H](COC[C@H](O)CN2C(=O)c2ccccc2F)O1)NCc1ccccc1` gave an activity (Tm shift, normalised) of 0.053%.
For `C/C=C/c1ccc([C@@H]2[C@H](CO)N(CC3CCOCC3)C23CN(S(=O)(=O)CC)C3)cc1`, the activity (Tm shift, normalised) was -0.282%.
Compound `COc1cc(C=O)c(Br)cc1OCC(=O)NCc1ccccc1` has an activity (Tm shift, normalised) of -0.006%.
In the case of `CC(=O)N1c2ccc(S(=O)(=O)N3CCC(C(=O)NCc4ccc(F)cc4)CC3)cc2CC1C` (stereo unspecified), the activity (Tm shift, normalised) is reported as 1.48% (active).
With `CS(=O)(=O)c1ccc2nc(NC(=O)c3ccc(Cl)nc3)sc2c1` the activity (Tm shift, normalised) was 1.36% (active).
In the case of `Cn1c(=O)n(C)c2cc(NS(=O)(=O)c3ccc(F)cc3)ccc21`, the activity (Tm shift, normalised) is reported as 43.1% (active).
For `CN(C)C(=O)C[C@H]1CC[C@@H](NC(=O)C2CC2)[C@@H](CO)O1`, the activity (Tm shift, normalised) was -0.057%.
Work on `COc1cccc(S(=O)(=O)N2CCC3(CC2)CN[C@H](CO)c2c3c3ccc(OC)cc3n2C)c1` yielded an activity (Tm shift, normalised) of 0.197%.
For `C/C=C/c1ccc2c(c1)O[C@H](CN(C)C(=O)Cc1ccncc1)[C@@H](C)CN([C@@H](C)CO)S2(=O)=O`, the activity (Tm shift, normalised) was -0.034%.
In the case of `C/C=C/c1cnc2c(c1)C(=O)N([C@@H](C)CO)C[C@@H](C)[C@@H](CN(C)S(=O)(=O)c1ccccc1F)O2`, the activity (Tm shift, normalised) is reported as 0.721%.
Compound `CCCC(=O)Nc1ccc2c(c1)OC[C@H](C)N(CCC(F)(F)F)C[C@@H](C)[C@H](OC)CN(C)C2=O` has an activity (Tm shift, normalised) of -0.05%.
With `CO[C@@H]1CN(C)C(=O)c2cc(NC(=O)C3CCCC3)ccc2OC[C@@H](C)N(C(=O)Nc2ccc(C(F)(F)F)cc2)C[C@H]1C` the activity (Tm shift, normalised) was -0.774%.
In the case of `C[C@@H]1CN([C@H](C)CO)C(=O)c2cc(NC(=O)Nc3ccc(C(F)(F)F)cc3)ccc2O[C@@H](C)CCCCO[C@@H]1CN(C)Cc1ccc(C(F)(F)F)cc1`, the activity (Tm shift, normalised) is reported as 0.296%.
Work on `COc1ccc(NC(=O)Nc2ccc3c(c2)[C@H]2C[C@H](CC(=O)NC4CCCCC4)O[C@H](CO)[C@H]2O3)cc1` yielded an activity (Tm shift, normalised) of 0.101%.
In the case of `O=C(CC(F)(F)F)N1C[C@H]2[C@@H](c3ccccc31)[C@H](CO)N2C(=O)Cc1ccccc1`, the activity (Tm shift, normalised) is reported as -0.096%.
In the case of `CO[C@H]1CC[C@@H]2CCOc3c(C#N)cccc3C(=O)N(C)CCCC(=O)N(C)C[C@@H]1O2`, the activity (Tm shift, normalised) is reported as 0.064%.
`Cc1ccccc1S(=O)(=O)N[C@H]1CC[C@@H](CCn2cc(Cc3ccccc3)nn2)O[C@H]1CO` showed an activity (Tm shift, normalised) of -0.039%.
Compound `CCN1CCN(C(=O)CSc2ccc(C)cc2)CC1` has an activity (Tm shift, normalised) of -0.037%.
`O=C(C[C@@H]1CC[C@@H](NC(=O)c2ccc3c(c2)OCO3)[C@H](CO)O1)NCc1ccc(Cl)cc1` was tested, and the activity (Tm shift, normalised) was -0.267%.
`CO[C@H]1CN(C)C(=O)c2cc(NC(=O)Nc3ccccc3F)ccc2OC[C@H](C)N(C)C[C@H]1C` gave an activity (Tm shift, normalised) of -0.052%.
`C[C@@H]1CN([C@H](C)CO)C(=O)Cc2cc(NC(=O)Nc3cccc4ccccc34)ccc2O[C@H]1CN(C)C(=O)Nc1ccc2c(c1)OCO2` gave an activity (Tm shift, normalised) of -0.447%.
In the case of `Cc1ccc(CN2CCN(Cc3ccccc3-c3ccco3)CC2CCO)o1` (stereo unspecified), the activity (Tm shift, normalised) is reported as 43.4% (active).
In the case of `O=C(Cn1c(N2CCN(C/C=C/c3ccccc3)CC2)nc2ccccc21)c1ccccc1`, the activity (Tm shift, normalised) is reported as 44% (active).
With `Cc1cc2ccccn2c1C(=O)c1cccc(F)c1` the activity (Tm shift, normalised) was -0.141%.
For `CCOC(=O)c1c(NC(=S)NC(=O)/C=C/c2cccs2)sc(C)c1C`, the activity (Tm shift, normalised) was 0.207%.
Work on `C[C@@H]1CN([C@H](C)CO)C(=O)c2cc(-c3cccc(C(=O)N(C)C)c3)cnc2O[C@H]1CN(C)S(=O)(=O)c1ccc(F)cc1` yielded an activity (Tm shift, normalised) of -0.014%.
`CNC[C@H]1Oc2ncc(-c3ccccc3F)cc2C(=O)N([C@H](C)CO)C[C@H]1C` showed an activity (Tm shift, normalised) of -0.078%.
With `CC(C)C(C(=O)NCc1ccco1)N(CC1CCCO1)C(=O)CNS(=O)(=O)c1ccc(F)cc1` (stereo unspecified) the activity (Tm shift, normalised) was -0.278%.
For `O=C(O)c1cccc(S(=O)(=O)Nc2ccc(O)cc2Sc2nc3ccccc3s2)c1`, the activity (Tm shift, normalised) was 15.9% (active).
For `O=C(Nc1ccc(C(F)(F)F)cc1)N[C@@H]1CC[C@@H](CCNC(=O)c2ccccc2F)O[C@H]1CO`, the activity (Tm shift, normalised) was 0.08%.
`CN1CCN(C(=O)C[C@H]2CC[C@H]3[C@@H](COc4ccc(NC(=O)C5CCC5)cc4C(=O)N3C)O2)CC1` gave an activity (Tm shift, normalised) of -0.349%.
Compound `COc1ccc(S(=O)(=O)N(C)C[C@@H]2OCCCC[C@@H](C)Oc3ccc(NC(=O)c4ccccc4)cc3C(=O)N([C@@H](C)CO)C[C@H]2C)cc1` has an activity (Tm shift, normalised) of 0.83%.
Work on `Cn1cnc(CCNC(=O)C[C@H]2CC[C@@H]3[C@H](COC[C@H](O)CN3C(=O)C3CC3)O2)c1` yielded an activity (Tm shift, normalised) of -0.297%.
For `CN1C(=O)c2cc(NC(=O)c3cccc(F)c3)ccc2OC[C@@H]2O[C@@H](CC(=O)NCC3CCCCC3)CC[C@H]21`, the activity (Tm shift, normalised) was -0.226% and -0.131%.
`COc1ccccc1OCCOc1ccc(/C=C2\C(=N)N3N=C(C)SC3=NC2=O)cc1` was tested, and the activity (Tm shift, normalised) was -0.133%.
With `COc1ccc2c3c([nH]c2c1)[C@H](CO)N(C(C)=O)CC31CN(S(=O)(=O)c2cccs2)C1` the activity (Tm shift, normalised) was -10.2%.
`CCc1nc2ccccc2c(C(=O)OC2CCCCC2=O)c1C` (stereo unspecified) showed an activity (Tm shift, normalised) of 0.135%.
